Compounds without any hit were thinned out: in the full panel of roughly 83,000, 20% have a hit.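 Compound tested at a single concentration for 48 hours in 96-well plates; a percent growth value below 10 was scored as active.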 Unmarked numbers belong to inactive results. Active and inactive are the calls of the source.

The text below walks through data of PubChem BioAssay (NCI).

Some test systems named below: NCI-H23 lung; NCI-H226 lung; NCI-H322M lung; HOP-62 NSCLC; NCI-H460 lung; NCI-H522 lung; A549/ATCC NSCLC; 786-0 renal; COLO 205 colon; DU-145 prostate; K-562 leukemia; MALME-3M melanoma; MDA-MB-231 breast; RXF 393 renal; SF-268 CNS; SF-295 CNS; SF-539 CNS; UACC-257 melanoma; M14 melanoma.
Common to all, as to assay: NCI-60 one-dose screen, 48 h (100 = growth as untreated, 0 = no growth, -100 = all killed)
Common to all, as to conditions: 10 µM unless noted

As for `CCNC(=O)N1CCc2cc(OC)c(OCCc3ccc(OC)cc3)cc2C1c1ccc(Cl)cc1C` (stereo not given), the growth was 25.1% in the test on NCI-H23 lung; 32.4% in the test on NCI-H226 lung; 46.6% in the test on NCI-H322M lung; 27.7% in the test on HOP-62 NSCLC; 1.35% (active) with NCI-H460 lung; -16.2% (active) in the test on NCI-H522 lung. The growth is 9.93% (active) in the test with A549/ATCC NSCLC; 9.78% (active) in the test on 786-0 renal; 13.9% in the test with COLO 205 colon; 16.2% in the test with DU-145 prostate; 12.3% in the test with K-562 leukemia; 60.4% in the test with MALME-3M melanoma. Further, the growth in the test on MDA-MB-231 breast was 12.4%; in the test with RXF 393 renal, -4.98% (active); with SF-268 CNS, 27.1%; in the test with SF-295 CNS, 13.3%; with SF-539 CNS, 5.79% (active); with UACC-257 melanoma, 44.7%. Also, in the test with M14 melanoma, the growth is 17.5%.

For the compound `CNC(=O)c1cc(Oc2ccc3nc(NC(=O)c4cc(N5CCOCC5)cc(C(F)(F)F)c4)sc3c2)ccn1`, the growth is 88.2% with NCI-H23 lung; 85.4% in the test with NCI-H226 lung; 89.4% in the test with NCI-H322M lung; 89.3% in the test with HOP-62 NSCLC; 67.5% in the test on NCI-H460 lung; 81.6% in the test with NCI-H522 lung. The growth was 68.5% in the test on A549/ATCC NSCLC; 80.3% in the test with 786-0 renal; 94% in the test with COLO 205 colon; 86.1% in the test with DU-145 prostate; 67.2% in the test on K-562 leukemia; 87.1% in the test with MALME-3M melanoma. For the same compound, the growth was 76.2% in the test on MDA-MB-231 breast; -9.02% (active) in the test on RXF 393 renal; 86% with SF-268 CNS; 44.6% in the test on SF-295 CNS; 91.5% in the test on SF-539 CNS; 82.4% with UACC-257 melanoma. Further, in the test on M14 melanoma, the growth was 77.5%.

As for `O=S(=O)(Nc1ccc2c(c1)OCO2)c1ccc(-c2cnc(C3CC3)o2)cc1`, the growth with NCI-H23 lung was 42%; in the test with NCI-H226 lung, 55.9%; in the test on NCI-H322M lung, 64.5%; in the test on HOP-62 NSCLC, 43.3%; in the test on NCI-H460 lung it was 23.5%; in the test with NCI-H522 lung it was 34.4%. The growth was 43.8% in the test on A549/ATCC NSCLC; 46.2% with 786-0 renal; 35.3% with COLO 205 colon; 44.6% in the test with DU-145 prostate; 12.3% in the test on K-562 leukemia; 46.2% in the test with MALME-3M melanoma. The growth in the test on MDA-MB-231 breast was 46.2%; in the test with RXF 393 renal, 34.9%; with SF-268 CNS, 53.6%; in the test with SF-295 CNS, 9.2% (active); in the test on SF-539 CNS, 33%; with UACC-257 melanoma it was 55%. Also, the growth in the test on M14 melanoma was 22.8%.

For `NS(=O)(=O)c1ccc(-n2cc(-c3cccc(NC(=O)c4ccc(N5CCOCC5)c(C(F)(F)F)c4)c3)nn2)cc1`, the growth with NCI-H23 lung is 26.3%; with NCI-H226 lung it was 15.5%; in the test with NCI-H322M lung, 26%; in the test on HOP-62 NSCLC, 11.8%; in the test with NCI-H460 lung, 50.7%; in the test on NCI-H522 lung, 39.9%. Also, the growth in the test on A549/ATCC NSCLC was 53.5%; in the test on 786-0 renal, 33.6%; in the test on COLO 205 colon, 50.7%; in the test on DU-145 prostate, 41.1%; in the test on K-562 leukemia it was 19.3%; in the test with MALME-3M melanoma, 43.8%. The growth is 52% in the test with MDA-MB-231 breast; 68.9% in the test on SF-268 CNS; 32.6% in the test with SF-295 CNS; 42.7% in the test on SF-539 CNS; 82.5% with UACC-257 melanoma.

In the case of `COc1ccc(NCc2cn(-c3ccc(C(=O)O)cc3)nc2-c2cc(C(F)(F)F)cc(C(F)(F)F)c2)cc1`, the growth was 104% with NCI-H23 lung; 107% in the test with NCI-H226 lung; 94% with NCI-H322M lung; 104% in the test with HOP-62 NSCLC; 93.6% in the test on NCI-H460 lung; 94.4% in the test on NCI-H522 lung. Further, the growth was 87.7% in the test on A549/ATCC NSCLC; 102% with 786-0 renal; 110% in the test with COLO 205 colon; 103% with DU-145 prostate; 90.5% in the test with K-562 leukemia; 86.8% in the test with MALME-3M melanoma. In addition, the growth was 101% in the test on MDA-MB-231 breast; 111% with RXF 393 renal; 99.2% with SF-268 CNS; 102% in the test on SF-295 CNS; 86.5% in the test with SF-539 CNS; 105% with UACC-257 melanoma. In the test with M14 melanoma, the growth was 96.4%.

For the compound `Cc1cc(C)c2sc(=O)n(Cc3nnc(SCCC(=O)O)o3)c2n1`, the growth with NCI-H23 lung was 101%; with NCI-H226 lung it was 94.5%; with NCI-H322M lung, 98%; with HOP-62 NSCLC, 98.2%; with NCI-H460 lung, 105%; in the test on NCI-H522 lung, 100%. Further, the growth in the test on A549/ATCC NSCLC was 104%; in the test with 786-0 renal, 104%; in the test with COLO 205 colon, 124%; with DU-145 prostate, 108%; in the test on K-562 leukemia it was 94.2%; in the test on MALME-3M melanoma it was 99.2%. Besides, the growth in the test on MDA-MB-231 breast is 97.5%; with RXF 393 renal it was 89.2%; in the test with SF-268 CNS, 99.2%; with SF-295 CNS it was 101%; in the test on SF-539 CNS, 98.8%; in the test on UACC-257 melanoma, 101%. The growth in the test on M14 melanoma is 104%.

In the case of `COc1cc(-c2nc3sccn3c2-c2ccnc(S(C)(=O)=O)n2)ccc1F`, the growth with NCI-H23 lung was 92.4%; with NCI-H226 lung it was 94.5%; with NCI-H322M lung it was 89.3%; in the test on HOP-62 NSCLC it was 108%; in the test with NCI-H460 lung, 100%; with NCI-H522 lung, 93.4%. Also, the growth was 94.2% with A549/ATCC NSCLC; 102% in the test on 786-0 renal; 114% in the test on COLO 205 colon; 102% with DU-145 prostate; 89.6% with K-562 leukemia; 4.8% (active) with MALME-3M melanoma. In addition, the growth was 87% in the test with MDA-MB-231 breast; 84.5% in the test with RXF 393 renal; 100% in the test on SF-268 CNS; 98.6% in the test on SF-295 CNS; 91.5% with SF-539 CNS; 96.1% in the test on UACC-257 melanoma. Moreover, in the test with M14 melanoma, the growth is 97.9%.

Regarding `O=C(Nc1nc2ccc([N+](=O)[O-])cc2s1)Nc1ccccc1Cl`, the growth with NCI-H23 lung is 9.48% (active); with NCI-H226 lung, 30.7%; in the test with NCI-H322M lung, 52.2%; in the test on HOP-62 NSCLC, 28.2%; with NCI-H460 lung, 20.1%; in the test on NCI-H522 lung, 0.0093% (active). Also, the growth is 30.2% in the test on A549/ATCC NSCLC; 48.5% in the test with 786-0 renal; 39.8% in the test with COLO 205 colon; 40.2% in the test with DU-145 prostate; 20.6% in the test on K-562 leukemia; 12.1% with MALME-3M melanoma. Further, the growth is 47.5% in the test with MDA-MB-231 breast; 49.2% in the test with RXF 393 renal; 41.7% in the test with SF-268 CNS; 48.5% in the test with SF-295 CNS; 54.7% in the test with SF-539 CNS; 23.2% in the test with UACC-257 melanoma. Moreover, the growth with M14 melanoma is 45.1%.
